Experiment [1] is described as follows: antimalarial activity against Dd2 strain (AID 2302;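 active = growth inhibition above 50% at the single 2 µM test dose, taken to imply half-maximal potency below 2 µM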;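 also: 0% = DMSO untreated growth and 100% = chloroquine plus artemisinin killed control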). The following applies: P. falciparum Dd2 in RBCs, LDH growth readout, 72 h; at 2 µM; active compounds read high.
Experiment [2] is described as follows: human hepatoma cell viability loss – ATP luminescence, cytotoxicity control for P. falciparum antimalarial project, primary screen (AID 2303;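 active = inhibition above 50%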;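 also: 0% = DMSO wells and 100% = digitonin-killed cells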). The conditions noted are these: HepG2 viability, 24-48 h, at 10 µM, active compounds read high.
Experiment [3] has as its target L-lactate dehydrogenase (Plasmodium falciparum (isolate CDC / Honduras)) (UniProt Q27743). Kind of experiment: PfLDH activity inhibition – cell lysate, 3D7 strain, counter-screen for P. falciparum growth inhibition project (AID 2304).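 Also: 0% = vehicle and 100% = reference inhibitor.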 The following applies: P. falciparum 3D7 crude extract, LDH APAD/NBT absorbance; at 2 µM; active compounds read high.
A short description of experiment [4]: inhibition of 3D7 malaria parasite growth – strain 3D7 (AID 2306).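 Also: 0% = DMSO wells and 100% = chloroquine plus artemisinin control wells.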 The conditions noted are these: P. falciparum 3D7 erythrocytic growth, LDH absorbance, 72 h; at 2 µM; active compounds read high.
For experiment [5], the target named is Calcium-dependent protein kinase 1 (Plasmodium falciparum (isolate 3D7)) (UniProt P62344). As to the kind of experiment: PfCDPK1 kinase inhibitors, biochemical, TCAMS library (AID 1159585; cut-off not given, nearly all actives have IC50 up to about 0.98 µM;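 also: inhibitors leave more ATP so luminescence rises with inhibition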). The following applies: recombinant PfCDPK1, Kinase-Glo ATP depletion luminescence.
Experiment [6] concerns the target Plasmodium falciparum protein kinase 6 (PK6, PF3D7_1337100) (UniProt Q8IDW1). Kind of experiment: PfPK6 kinase inhibitors, biochemical, TCAMS library (AID 1159586). The conditions noted are these: recombinant PfPK6, Kinase-Glo ATP depletion luminescence. On the technique in general: Kinase-Glo reads ATP consumption through a luciferase reaction.
Experiment [7] concerns the target Protein kinase 7 (PK7), Plasmodium falciparum 3D7 (PF3D7_0213400) (UniProt Q7YTF7). Kind of experiment: inhibition of Plasmodium PK7 catalytic activity – biochemical, TCAMS antimalarial set, Kinase-Glo luminescence (AID 1159587). The conditions noted are these: recombinant PfPK7, Kinase-Glo ATP depletion luminescence.
Experiment [8] deals with Calcium-dependent protein kinase 4 (Plasmodium falciparum (isolate 3D7)) (UniProt Q8IBS5). Kind of experiment: PfCDPK4 kinase inhibitors, biochemical, TCAMS library (AID 1159588; cut-off not given, nearly all actives have IC50 up to about 0.91 µM). The following applies: recombinant PfCDPK4, Kinase-Glo ATP depletion luminescence.

Unmarked numbers belong to inactive results. For part of these data: Entries with a potency or affinity are not part of this list. Calls of active or inactive are those of the source. Unless noted, no rule for the calls is given here.

These results are taken from PubChem BioAssay.

Calcium-dependent protein kinase 4 (Plasmodium falciparum (isolate 3D7)), sequence (Q8IBS5 whole entry, looked up): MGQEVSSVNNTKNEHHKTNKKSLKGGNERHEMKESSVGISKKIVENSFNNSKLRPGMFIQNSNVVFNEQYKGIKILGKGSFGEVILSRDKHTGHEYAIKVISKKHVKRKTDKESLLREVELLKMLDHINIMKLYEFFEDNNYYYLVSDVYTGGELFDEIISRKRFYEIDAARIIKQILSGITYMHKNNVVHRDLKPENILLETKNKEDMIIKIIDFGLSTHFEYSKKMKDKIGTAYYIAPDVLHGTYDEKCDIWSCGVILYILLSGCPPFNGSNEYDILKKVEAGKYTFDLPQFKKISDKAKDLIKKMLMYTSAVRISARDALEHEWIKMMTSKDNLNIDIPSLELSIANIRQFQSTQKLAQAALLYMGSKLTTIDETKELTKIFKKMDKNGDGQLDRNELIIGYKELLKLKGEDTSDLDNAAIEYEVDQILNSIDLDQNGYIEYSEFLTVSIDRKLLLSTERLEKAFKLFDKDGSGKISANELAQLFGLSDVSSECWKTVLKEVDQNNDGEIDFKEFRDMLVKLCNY
Protein kinase 7 (PK7), Plasmodium falciparum 3D7 (PF3D7_0213400), sequence (Q7YTF7 1-343): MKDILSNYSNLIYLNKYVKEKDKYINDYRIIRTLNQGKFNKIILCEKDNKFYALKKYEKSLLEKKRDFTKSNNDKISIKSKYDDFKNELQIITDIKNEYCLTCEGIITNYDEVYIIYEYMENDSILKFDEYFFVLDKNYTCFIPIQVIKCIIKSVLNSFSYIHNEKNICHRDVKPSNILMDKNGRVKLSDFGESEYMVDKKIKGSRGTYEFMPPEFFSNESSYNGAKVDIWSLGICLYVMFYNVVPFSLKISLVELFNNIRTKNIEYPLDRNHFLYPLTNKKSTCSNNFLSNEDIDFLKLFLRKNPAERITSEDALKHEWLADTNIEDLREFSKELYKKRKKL
L-lactate dehydrogenase (Plasmodium falciparum (isolate CDC / Honduras)), sequence (Q27743 whole entry, looked up): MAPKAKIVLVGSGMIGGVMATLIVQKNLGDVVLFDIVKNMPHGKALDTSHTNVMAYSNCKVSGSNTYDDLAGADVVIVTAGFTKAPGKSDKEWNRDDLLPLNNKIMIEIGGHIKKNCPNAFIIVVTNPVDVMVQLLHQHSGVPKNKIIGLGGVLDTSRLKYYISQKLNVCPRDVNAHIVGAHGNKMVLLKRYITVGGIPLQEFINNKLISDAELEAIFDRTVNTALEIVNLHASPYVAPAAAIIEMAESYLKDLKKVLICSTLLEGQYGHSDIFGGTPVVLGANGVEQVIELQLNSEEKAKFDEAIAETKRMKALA
Calcium-dependent protein kinase 1 (Plasmodium falciparum (isolate 3D7)), sequence (P62344 whole entry, looked up): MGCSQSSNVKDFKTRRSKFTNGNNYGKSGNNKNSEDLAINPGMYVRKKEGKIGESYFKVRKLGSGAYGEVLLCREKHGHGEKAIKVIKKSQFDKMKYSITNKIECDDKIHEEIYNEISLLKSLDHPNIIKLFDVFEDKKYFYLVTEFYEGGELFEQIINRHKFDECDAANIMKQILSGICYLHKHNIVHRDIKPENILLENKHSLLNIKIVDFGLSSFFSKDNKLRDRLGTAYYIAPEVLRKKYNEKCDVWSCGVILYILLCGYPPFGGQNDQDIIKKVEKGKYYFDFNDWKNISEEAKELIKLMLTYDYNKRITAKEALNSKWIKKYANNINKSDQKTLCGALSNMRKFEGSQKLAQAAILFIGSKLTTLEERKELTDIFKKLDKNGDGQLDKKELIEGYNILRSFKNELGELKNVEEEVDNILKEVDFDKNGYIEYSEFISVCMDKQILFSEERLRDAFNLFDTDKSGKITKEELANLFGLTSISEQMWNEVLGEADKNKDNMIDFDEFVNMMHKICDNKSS
Plasmodium falciparum protein kinase 6 (PK6, PF3D7_1337100), sequence (Q8IDW1 1-305): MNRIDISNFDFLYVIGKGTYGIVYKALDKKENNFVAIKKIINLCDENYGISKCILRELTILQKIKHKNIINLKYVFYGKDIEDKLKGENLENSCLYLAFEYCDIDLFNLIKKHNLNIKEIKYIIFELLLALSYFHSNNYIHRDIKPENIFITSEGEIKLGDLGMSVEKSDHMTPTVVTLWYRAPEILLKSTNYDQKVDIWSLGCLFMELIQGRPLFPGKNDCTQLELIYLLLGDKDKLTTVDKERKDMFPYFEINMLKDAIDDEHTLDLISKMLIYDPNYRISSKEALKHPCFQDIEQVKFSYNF

The term inhibition denotes the drop in the measured response relative to a control, in per cent. In the case of `COc1ccccc1/C=C/C(=O)N(C)C1CCN(CCCCCNC(=O)/C=C/c2ccc(Cl)c(Cl)c2)CC1`, the growth inhibition is 63% (active) in experiment [1] and 83% (active) in experiment [4]. The inhibition in experiment [2] is 71% (active); in experiment [3], -3%. The result in experiment [5], in experiment [6], in experiment [7] and in experiment [8] was inactive.
Take `CN1CCCC1CCNc1ncc2c(-c3ccc(NC(=O)Nc4cc(C(F)(F)F)ccc4F)cc3)nn(C)c2n1` (stereo not drawn): the growth inhibition was 72% (active) in experiment [1] and 96% (active) in experiment [4]. Further, the inhibition in experiment [2] was 74% (active); in experiment [3] it was 0%. For the same molecule, the outcome in experiment [5], in experiment [6], in experiment [7] and in experiment [8] was inactive.
Turning to `Cc1ccn2c(C(=O)N3CCN(c4cccc5c4nc(-c4ccoc4)n5Cc4ccccn4)CC3)c(C)nc2c1`, the growth inhibition is 99% (active) in experiment [1] and 98% (active) in experiment [4]. Further, the inhibition in experiment [2] is 2%; in experiment [3] it was -1%. Further, the outcome in experiment [5], in experiment [6], in experiment [7] and in experiment [8] was inactive.
`CCCCN(CCCC)C(=O)CC(O)c1cc2c(Cl)cc(Cl)cc2c2cc(C(F)(F)F)ccc12` (stereo not drawn): the growth inhibition in experiment [1] is 68% (active); in experiment [4], 92% (active). The results for the inhibition in experiment [2] and in experiment [3] were -12% and -2%, respectively. Further, the result in experiment [5], in experiment [6], in experiment [7] and in experiment [8] was inactive.
In the case of `COC(=O)c1cccc(CNCc2ccc(-c3cccc(-c4nc5ccc(C(F)(F)F)cc5[nH]4)c3)cc2)c1`, the growth inhibition in experiment [1] was 97% (active); in experiment [4], 102% (active). The inhibition is 5% in experiment [2] and 6% in experiment [3]. For the same molecule, the result in experiment [5], in experiment [6], in experiment [7] and in experiment [8] was inactive.
For `O=S(=O)(c1ccc(Cl)cc1Cl)N1CCCCC(c2ccc(C(F)(F)F)cc2)=N1`, the results for the growth inhibition in experiment [1] and in experiment [4] were 99% (active) and 100% (active), respectively. In addition, the inhibition in experiment [2] was 10%; in experiment [3], 4%. Further, the outcome in experiment [5], in experiment [6], in experiment [7] and in experiment [8] was inactive.
As for `N#Cc1ccc(NC(=Nc2ccccc2Br)N(C2CCCCC2)C2CCCCC2)c(O)c1`, the growth inhibition in experiment [1] was 96% (active); in experiment [4], 99% (active). Also, the inhibition in experiment [2] and in experiment [3] was 4% in each case. Moreover, the result in experiment [5], in experiment [6], in experiment [7] and in experiment [8] was inactive.
For `CCc1c(C)nc(-n2nc(C)cc2NC(=O)c2ccc(OC)cc2OC)[nH]c1=O`, the growth inhibition is 57% (active) in experiment [1] and 96% (active) in experiment [4]. The inhibition in experiment [2] is 42%; in experiment [3] it was 1%. Besides, the outcome in experiment [5], in experiment [6], in experiment [7] and in experiment [8] was inactive.
For the molecule `Cc1cc(N2CCC(C)CC2)nc2cc(O)ccc12`, the growth inhibition in experiment [1] is 41%; in experiment [4], 89% (active). Besides, the inhibition in experiment [2] was 31%; in experiment [3] it was -1%. Besides, the result in experiment [5], in experiment [6], in experiment [7] and in experiment [8] was inactive.
`CN1CCCC1CCCOC(=O)c1ccc(N)cc1` (stereo not drawn): the values for the growth inhibition in experiment [1] and in experiment [4] were 2% and 101% (active), respectively. For the same molecule, the inhibition in experiment [2] is 8%; in experiment [3] it was -2%. Also, the outcome in experiment [5], in experiment [6], in experiment [7] and in experiment [8] was inactive.
Turning to `O=C(Nc1ccc(C(F)(F)F)cc1)c1cc(Br)cnc1NCCCn1ccnc1`, the figures for the growth inhibition in experiment [1] and in experiment [4] were 98% (active) and 99% (active), respectively. Further, the inhibition is 32% in experiment [2] and 2% in experiment [3]. Besides, the outcome in experiment [5], in experiment [6], in experiment [7] and in experiment [8] was inactive.
As for `CC(C)Cc1cn(-c2nc(-c3nc4ccccc4[nH]3)cs2)c2cc(Cl)ccc12`, the values for the growth inhibition in experiment [1] and in experiment [4] were 68% (active) and 99% (active), respectively. Further, the values for the inhibition in experiment [2] and in experiment [3] were 9% and -3%, respectively. In addition, the result in experiment [5], in experiment [6], in experiment [7] and in experiment [8] was inactive.
Regarding `Cc1cccc2[nH]c(-c3ccc(-c4ccc(CNCc5cccc(N)c5)cc4)s3)nc12`, the results for the growth inhibition in experiment [1] and in experiment [4] were 78% (active) and 102% (active), respectively. Further, the values for the inhibition in experiment [2] and in experiment [3] were 10% and -2%, respectively. The outcome in experiment [5], in experiment [6], in experiment [7] and in experiment [8] was inactive.
As to `O=C(NC1CC1)c1cnc(N2CCC(c3ccccc3)CC2)c(Cl)c1`, the growth inhibition in experiment [1] was 95% (active); in experiment [4] it was 94% (active). The inhibition is 6% in experiment [2] and 0% in experiment [3]. For the same molecule, the outcome in experiment [5], in experiment [6], in experiment [7] and in experiment [8] was inactive.
In the case of `CCc1cn(C)c2c(N3CCCC3=O)cc(C(=O)N[C@@H](Cc3ccccc3)[C@H](O)CNCc3cccc(OC)c3)cc12`, the results for the growth inhibition in experiment [1] and in experiment [4] were 97% (active) and 96% (active), respectively. Moreover, the values for the inhibition in experiment [2] and in experiment [3] were 7% and 0%, respectively. In addition, the result in experiment [5], in experiment [6], in experiment [7] and in experiment [8] was inactive.
Consider `COc1cc(F)c2nccc([C@@H](O)CN3CCC(NCc4cc5c(cc4F)OCCO5)CC3)c2c1`, for which the values for the growth inhibition in experiment [1] and in experiment [4] were 45% and 99% (active), respectively. For the same molecule, the inhibition in experiment [2] is 23%; in experiment [3], -1%. Also, the outcome in experiment [5], in experiment [6], in experiment [7] and in experiment [8] was inactive.
Turning to `Cc1cc(OCCCN2CCCCC2)ccc1NC(=O)COc1ccc(Cl)cc1C(=O)c1cc(Cl)cc(C#N)c1`, the growth inhibition is 16% in experiment [1] and 93% (active) in experiment [4]. In addition, the inhibition in experiment [2] was 28%; in experiment [3], -8%. The outcome in experiment [5], in experiment [6], in experiment [7] and in experiment [8] was inactive.
Consider `COc1ccc(NC(=O)NC2CCN(c3ccnc4cc(Cl)ccc34)CC2)cc1`, for which the values for the growth inhibition in experiment [1] and in experiment [4] were 64% (active) and 83% (active), respectively. Also, the inhibition in experiment [2] is 5%; in experiment [3], -10%. In addition, the outcome in experiment [5], in experiment [6], in experiment [7] and in experiment [8] was inactive.
With `COc1ccc2nccc([C@@H](O)CN3CCC(NC(=O)/C=C/c4ccc5[nH]c(=O)ccc5c4)CC3)c2c1`, the growth inhibition in experiment [1] is 83% (active); in experiment [4], 96% (active). Moreover, the inhibition in experiment [2] is 2%; in experiment [3], 5%. For the same molecule, the result in experiment [5], in experiment [6], in experiment [7] and in experiment [8] was inactive.
On to `c1ccc(-c2[nH]ncc2Nc2ccnc3ccccc23)nc1`, for which the growth inhibition in experiment [1] is 98% (active); in experiment [4], 100% (active). For the same molecule, the inhibition in experiment [2] is 36%; in experiment [3], 1%. Also, the result in experiment [5], in experiment [6], in experiment [7] and in experiment [8] was inactive.
Consider `COc1ccc(Nc2nccc(N3CCC(NC(=O)c4cccc(C#N)c4)C3)n2)cc1` (stereo not drawn), for which the values for the growth inhibition in experiment [1] and in experiment [4] were 93% (active) and 92% (active), respectively. For the same molecule, the values for the inhibition in experiment [2] and in experiment [3] were 6% and -3%, respectively. Moreover, the result in experiment [5], in experiment [6], in experiment [7] and in experiment [8] was inactive.
